# Unmarked numbers belong to inactive results. Results filed as inconclusive are left out. Activity calls are given as the source filed them. Unless noted, calls follow the shape of the dose curve; as a rule, active = well fitted curve in either direction with a large enough effect (not every such curve was filed as active); inconclusive = small, poorly fitted or top-dose-only effect, or another doubt; inactive = flat fitted curve, though single readings scatter.
# What was measured:
# [1] = AP1 Signaling Pathway (AID 357); conditions: ME-180 AP-1-bla reporter, EGF-induced, beta-lactamase ratio, 5 h; at 17.2 µM (top of the series) unless noted;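 also: ME-180 reporter cells stimulated with EGF at its EC50 level; % is scaled to controls: 0 for no effect and ±100 for the full control effect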
# How it was run: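 Beta-lactamase reporter under AP-1 response element, ME-180 background. Stimulus: EC50 EGF. Compound exposure 5 h, 37 °C. Detection: CCF4, 2.5 h RT, 460/530 nm. Values: AC50 from titration.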
# [2] = Stat Signaling Pathway (AID 446); conditions: ME-180 (cervical carcinoma) SIE beta-lactamase reporter, IL-6 stimulated, 5 h; at 17.2 µM (top of the series) unless noted;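 also: ME-180 cervical cancer cells given 40 pM IL-6 alongside compound; SIE-controlled beta-lactamase reporter measured as 460/530 nm FRET emission ratio; % is scaled to controls: 0 for no effect and ±100 for the full control effect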
# How it was run: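 Emission at 460 and 530 nm (excitation 405 nm) reports SIE-controlled beta-lactamase in ME-180 cells. Cells received compound with 40 pM IL-6 for 5 hrs at 37 C; data scaled between 300 pM IL-6 and 125 nM JAK-inhibitor controls.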
# [3] = target: Glucocorticoid receptor (Homo sapiens) (UniProt P04150); test: GR-GFP Redistribution (AID 450;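 active = compounds whose dose series gives a full or clear partial fitted curve of increased nuclear translocation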; also: potency is read from the fitted curve at half-maximal effect)
# Glucocorticoid receptor (Homo sapiens), sequence (P04150 whole entry, looked up): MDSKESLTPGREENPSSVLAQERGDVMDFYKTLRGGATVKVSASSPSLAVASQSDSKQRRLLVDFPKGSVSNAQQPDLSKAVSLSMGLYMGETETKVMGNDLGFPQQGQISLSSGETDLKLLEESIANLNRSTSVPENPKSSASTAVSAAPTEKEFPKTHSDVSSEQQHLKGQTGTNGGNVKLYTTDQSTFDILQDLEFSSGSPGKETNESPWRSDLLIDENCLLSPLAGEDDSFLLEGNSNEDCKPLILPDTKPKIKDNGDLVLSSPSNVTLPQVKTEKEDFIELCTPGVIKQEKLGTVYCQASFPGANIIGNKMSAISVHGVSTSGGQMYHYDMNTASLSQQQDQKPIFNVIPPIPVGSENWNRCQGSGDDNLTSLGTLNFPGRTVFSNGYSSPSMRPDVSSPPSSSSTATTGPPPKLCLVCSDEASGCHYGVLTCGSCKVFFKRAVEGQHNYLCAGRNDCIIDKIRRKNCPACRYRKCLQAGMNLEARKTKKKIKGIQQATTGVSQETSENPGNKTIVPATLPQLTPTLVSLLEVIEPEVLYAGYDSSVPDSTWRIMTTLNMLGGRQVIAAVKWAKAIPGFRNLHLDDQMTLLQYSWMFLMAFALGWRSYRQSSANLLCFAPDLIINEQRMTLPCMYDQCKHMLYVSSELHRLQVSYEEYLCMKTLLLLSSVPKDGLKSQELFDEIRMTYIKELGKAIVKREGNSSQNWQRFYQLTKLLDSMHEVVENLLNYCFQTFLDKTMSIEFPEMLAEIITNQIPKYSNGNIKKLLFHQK
SMILES,"activity change, negative = inhibition [1] [%]","activity, negative = inhibition [2]",Potency [3] [µM]
COc1cccc(C2=CC(c3ccc(N(C)C)cc3)n3nnnc3N2)c1 (configuration not stated),-12.2,14.4%,> 20.6
CC1(C)Cc2c(sc3nc(SCC#N)n(C4CCCCC4)c(=O)c23)CO1,1.9,10%,> 20.6
O=S(=O)(c1ccccc1)N1CCC(N2CCCCCC2)CC1,5.59,4.98%,> 20.6
N#Cc1nc(COc2ccc(Br)cc2)oc1N1CCN(Cc2ccccc2)CC1,-15.5,8.74%,> 20.6
N#CC1=C(N)N(c2ccccc2)C(c2ccccc2)C1(C#N)C#N (configuration not stated),-27.2,-18.6%,> 20.6
CC(C)Cc1nc(N2CCOCC2)c(C#N)c2c1CCC2,-16.4,-0.768%,> 20.6
N#Cc1c(NCCCO)nc(-c2ccccc2)c2c1CCCC2,-2.16,-5.59%,> 20.6
CCc1nc2sc3c(c2c(=O)o1)CCCC3,-11.3,3.67%,> 20.6
CC(C)COc1ccc(C(=O)OCCN2CCOCC2)c(O)c1,1.3,0.653%,> 20.6
CN1CCN(CC(=O)Nc2nc(-c3ccccc3)cs2)CC1,9.16,-4.84%,> 20.6
Cn1ccnc1C(O)c1ccc(OCc2ccccc2)cc1 (configuration not stated),-6.56,2.08%,> 20.6
N#C/C(C(=O)NCc1ccco1)=C1/SC(Cc2ccc(Cl)cc2)C(=O)N1c1ccccc1 (configuration not stated),-16.2,-13.4%,> 20.6
COc1cccc(-c2nc(N3CC(C)CC(C)C3)c3ccccc3n2)c1O (configuration not stated),13.7,8.47%,> 20.6
Cc1ccc(S(=O)(=O)c2cc3c(=O)n4cccc(C)c4nc3n(CC3CCCO3)c2=N)cc1 (configuration not stated),2.16,2.48%,> 20.6
CC(C)Cc1nc(N2CCCCC2)c(C#N)c2c1CCC2,28.8,9.01%,> 20.6
COc1ccc(C2NC(=O)NC(O)(C(F)(F)F)C2C(=O)c2ccc(F)cc2)cc1 (configuration not stated),-8.86,-0.989%,> 20.6
O=C(Nc1nc(NC(=O)c2ccco2)n(-c2ccccc2)n1)c1ccccc1,-13.5,-22.6%,> 20.6
COc1ccc(N/C=C(\C#N)c2nc3ccccc3n2C)c(OC)c1,-21.3,-22%,> 20.6
Cc1ccc(S(=O)(=O)N2CCN(c3nc(C)c4c(c3C#N)CC(C)(C)OC4)CC2)cc1,1.26,89.5% [activator] (active),> 20.6
CSC1=Nc2sc3c(c2C2=NCCN12)CC(C)(C)OC3,26,14.3%,> 20.6
CC(=O)O[C@H]1C(=O)[C@]2(C)[C@H]([C@H](OC(=O)c3ccccc3)[C@]3(O)C[C@H](OC(=O)[C@H](O)[C@@H](NC(=O)c4ccccc4)c4ccccc4)C(C)=C1C3(C)C)[C@]1(OC(C)=O)CO[C@@H]1C[C@@H]2O,-5.19,-2.52%,> 20.6
CCOC(=O)c1[nH]c2ccc(OC)cc2c1NC(=O)CCN1CCc2ccccc2C1,-5.08,-3.49%,> 20.6
CCCCCCSC1=C(C#N)C(c2ccccc2)CC(=O)N1 (configuration not stated),-25.4,-19.8%,> 20.6
CCCCc1c(C)c2ccc(OCC(C)=O)cc2oc1=O,-16.2,-0.63%,> 20.6
COC(=O)CSC1=C(C#N)C(=O)NC2(CCCCC2)S1,1.61,3.53%,> 20.6
CCCOc1cccc(CN2CCCCC2c2cccnc2)c1 (configuration not stated),0.284,0.49%,> 20.6
CCCCCNc1nc(N2CCCC2)c2c(c1C#N)CCN(C)C2,3.36,-7.71%,> 20.6
CCOC(=O)C1=C(N)c2ccccc2CC1C(C)C (configuration not stated),-3.93,-8.13%,> 20.6
CCCCN(CCCC)C(=O)CSc1nnc2n(C)c(=O)c3c4c(sc3n12)CCCC4,-8.91,-16.8%,> 20.6

# From PubChem BioAssay (NCATS)
